# Laboratory results: PubChem BioAssay (EPA / NIEHS)
# Activity calls are given as the source filed them. The calls were made as follows: active = hit-call score of the fitted dose curve at least 0.9, where 1 is the maximum; inactive = score below 0.9.
# Columns and labels:
# [1] = ATG_ISRE_CIS: Attagene CIS-FACTORIAL HepG2 Assay for human Interferon Regulatory Factor 1 (IRF1) binding to an Interferon-Stimulated Response Element (ISRE) (AID 2282948); conditions: HepG2 ISRE cis-reporter (Attagene), mRNA transcription readout; actives raise or lower the signal
# In short: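 Endogenous transcription factor activity read as reporter transcript abundance via RT-PCR and capillary electrophoresis. HepG2 cells transiently transfected, 24 h chemical exposure. Gain or loss fitted against DMSO baseline.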
# [2] = ATG_M_32_CIS: Attagene CIS-FACTORIAL HepG2 Assay for M32 Transcription Factor (Internal Marker) (AID 2282949); conditions: HepG2 Attagene cis-factorial M32 reporter, mRNA; actives raise or lower the signal;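 also: background control marker of the multiplexed CIS panel rather than a real target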
# In short: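 Transient MRTU transfection of HepG2; 24 h compound treatment; TriZol RNA, oligo(dT) RT, reporter PCR, 6-FAM primer extension, HpaI cut, CE. Gain/loss of signal vs DMSO.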
# [3] = ATG_M_06_CIS: Attagene CIS-FACTORIAL HepG2 Assay for M06 Transcription Factor (Internal Marker) (AID 2282950); conditions: HepG2 Attagene CIS-FACTORIAL M06 internal marker reporter; actives raise or lower the signal
# In short: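 Terse: HepG2, transient MRTU transfection (FuGene 6), 24 h dosing; total RNA, oligo(dT) RT, PCR, FAM label, HpaI cut, capillary electrophoresis; bidirectional fit vs DMSO baseline; background-control endpoint.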
# [4] = target: Hypoxia-inducible factor 1-alpha (Homo sapiens) (UniProt Q16665); experiment: ATG_HIF1a_CIS: Attagene CIS-FACTORIAL HepG2 Assay for human Hypoxia Inducible Factor 1 (HIF1A) (AID 2282951); conditions: HepG2 Attagene cis-factorial HIF1a reporter transcription; actives raise or lower the signal
# Sequence of Hypoxia-inducible factor 1-alpha (Homo sapiens) (Q16665 whole entry, looked up): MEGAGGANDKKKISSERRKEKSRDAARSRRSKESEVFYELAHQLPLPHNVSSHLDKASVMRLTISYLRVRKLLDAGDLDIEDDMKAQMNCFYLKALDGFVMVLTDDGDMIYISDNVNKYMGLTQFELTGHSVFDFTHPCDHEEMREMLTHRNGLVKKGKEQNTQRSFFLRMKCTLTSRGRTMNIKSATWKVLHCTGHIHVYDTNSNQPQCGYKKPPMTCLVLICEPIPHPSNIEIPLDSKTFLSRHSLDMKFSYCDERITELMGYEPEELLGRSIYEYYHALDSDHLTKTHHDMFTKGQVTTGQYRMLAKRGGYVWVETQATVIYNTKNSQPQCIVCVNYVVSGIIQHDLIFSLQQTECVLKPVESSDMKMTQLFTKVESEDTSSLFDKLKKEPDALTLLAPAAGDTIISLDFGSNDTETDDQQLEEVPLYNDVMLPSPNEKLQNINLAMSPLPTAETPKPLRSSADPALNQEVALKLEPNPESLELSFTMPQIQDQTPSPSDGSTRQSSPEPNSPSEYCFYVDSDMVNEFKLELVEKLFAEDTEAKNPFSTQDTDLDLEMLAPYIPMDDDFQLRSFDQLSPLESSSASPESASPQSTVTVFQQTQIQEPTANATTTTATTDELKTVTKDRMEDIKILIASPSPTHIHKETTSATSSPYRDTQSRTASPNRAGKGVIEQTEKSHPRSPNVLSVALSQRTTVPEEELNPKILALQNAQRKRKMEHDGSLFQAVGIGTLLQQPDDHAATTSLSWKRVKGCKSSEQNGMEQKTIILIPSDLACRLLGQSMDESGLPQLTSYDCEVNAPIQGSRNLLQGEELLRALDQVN
# In short: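 Measures endogenous transcription-factor activity through cis-regulated reporter mRNA in HepG2. Cells dosed 24 h; transcripts quantified by RT-PCR with 6-FAM-labelled products separated by capillary electrophoresis; DMSO serves as negative control.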
# [5] = target: Hepatocyte nuclear factor 6 (Homo sapiens) (UniProt Q9UBC0); experiment: ATG_HNF6_CIS: Attagene CIS-FACTORIAL HepG2 Assay for human Hepatocyte Nuclear Factor 6 (HNF6) (AID 2282952); conditions: HepG2 Attagene cis-factorial HNF6 reporter transcription; actives raise or lower the signal
# Sequence of Hepatocyte nuclear factor 6 (Homo sapiens) (Q9UBC0 whole entry, looked up, the tested form may be a part): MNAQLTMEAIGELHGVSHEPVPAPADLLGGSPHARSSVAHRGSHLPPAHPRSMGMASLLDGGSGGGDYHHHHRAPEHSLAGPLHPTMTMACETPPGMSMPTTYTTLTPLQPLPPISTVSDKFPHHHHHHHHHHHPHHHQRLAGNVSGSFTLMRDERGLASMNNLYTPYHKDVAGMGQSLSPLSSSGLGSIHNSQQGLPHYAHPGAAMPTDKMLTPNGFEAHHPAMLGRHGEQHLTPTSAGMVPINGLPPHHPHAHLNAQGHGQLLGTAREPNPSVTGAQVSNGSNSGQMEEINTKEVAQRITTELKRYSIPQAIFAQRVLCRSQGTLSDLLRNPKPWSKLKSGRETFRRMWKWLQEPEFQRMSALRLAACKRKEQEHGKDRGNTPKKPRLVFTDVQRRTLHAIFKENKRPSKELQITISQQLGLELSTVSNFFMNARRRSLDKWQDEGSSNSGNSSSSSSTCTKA
# In short: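 First, HepG2 cells were transfected with the multiplexed cis reporter library and dosed with chemical for 24 h. Next, RNA was reverse-transcribed, PCR-amplified and fluorescently labelled. Finally, HpaI-digested fragments were read by capillary electrophoresis.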
# [6] = target: Heat shock factor protein 1 (Homo sapiens) (UniProt Q00613); experiment: ATG_HSE_CIS: Attagene CIS-FACTORIAL HepG2 Assay for human Heat Shock Transcription Factor 1 (HSE) (AID 2282953); conditions: HepG2 HSE cis-reporter, Attagene RNA transcription; actives raise or lower the signal
# Sequence of Heat shock factor protein 1 (Homo sapiens) (Q00613 whole entry, looked up, the tested form may be a part): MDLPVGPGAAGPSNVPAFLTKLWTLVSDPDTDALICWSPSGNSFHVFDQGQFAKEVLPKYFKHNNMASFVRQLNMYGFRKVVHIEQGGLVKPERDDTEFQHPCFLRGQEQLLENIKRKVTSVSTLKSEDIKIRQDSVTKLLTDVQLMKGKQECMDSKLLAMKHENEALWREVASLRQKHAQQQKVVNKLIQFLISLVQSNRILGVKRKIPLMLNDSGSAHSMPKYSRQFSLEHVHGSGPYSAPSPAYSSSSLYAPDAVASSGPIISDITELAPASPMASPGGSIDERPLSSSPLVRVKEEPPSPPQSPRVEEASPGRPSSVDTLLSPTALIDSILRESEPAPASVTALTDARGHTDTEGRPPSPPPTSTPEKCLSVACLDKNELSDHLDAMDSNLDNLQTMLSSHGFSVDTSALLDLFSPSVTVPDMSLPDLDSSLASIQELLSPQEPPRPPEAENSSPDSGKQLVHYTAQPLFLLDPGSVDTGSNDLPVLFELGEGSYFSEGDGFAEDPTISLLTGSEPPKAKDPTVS
# In short: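 Read-out: fluorescence of reporter-specific RT-PCR fragments separated by capillary electrophoresis. HepG2 carrying transfected cis-element reporter units; 24 h dosing; activity fitted in both directions relative to DMSO baseline.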
# [7] = ATG_MRE_CIS: Attagene CIS-FACTORIAL HepG2 Assay for human Metal Responsive Element (MRE) (AID 2282954); conditions: HepG2 MRE cis-reporter transcription, Attagene multiplex; actives raise or lower the signal
# In short: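 Readout: capillary electrophoresis of 6-FAM-labelled, HpaI-digested RT-PCR reporter products. System: HepG2 cells carrying transient multiplexed cis reporters, dosed 24 h. Analysis: bidirectional fit, DMSO baseline.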
# [8] = target: Paired box protein Pax-6 (Homo sapiens) (UniProt P26367); experiment: ATG_Pax6_CIS: Attagene CIS-FACTORIAL HepG2 Assay for human Paired Box 6 (PAX6) (AID 2282956); conditions: HepG2 CIS-FACTORIAL PAX6 reporter transcription, RNA readout; actives raise or lower the signal
# Sequence of Paired box protein Pax-6 (Homo sapiens) (P26367 whole entry, looked up): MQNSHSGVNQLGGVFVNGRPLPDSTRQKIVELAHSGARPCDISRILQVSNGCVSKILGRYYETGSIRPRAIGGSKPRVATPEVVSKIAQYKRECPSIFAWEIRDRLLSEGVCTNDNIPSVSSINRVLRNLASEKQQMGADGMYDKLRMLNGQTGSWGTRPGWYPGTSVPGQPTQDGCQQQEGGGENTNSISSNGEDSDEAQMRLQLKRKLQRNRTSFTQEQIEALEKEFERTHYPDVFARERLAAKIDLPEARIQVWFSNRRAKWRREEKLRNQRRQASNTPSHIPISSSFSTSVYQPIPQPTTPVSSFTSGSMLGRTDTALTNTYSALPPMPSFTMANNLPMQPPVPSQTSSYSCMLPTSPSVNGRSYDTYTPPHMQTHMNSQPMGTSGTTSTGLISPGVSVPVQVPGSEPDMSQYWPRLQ
# In short: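 Read-out is reporter transcript level, measured by RT-PCR with fluorescent primer extension and capillary electrophoresis after 24 h dosing of transfected HepG2 cells. Activity in either direction fitted relative to DMSO control.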
# [9] = ATG_PXRE_CIS: Attagene CIS-FACTORIAL HepG2 Assay for human Pregnane X Receptor Element (PXRE) (AID 2282957); conditions: HepG2 Attagene CIS-FACTORIAL PXRE reporter, mRNA; actives raise or lower the signal
# In short: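 After a 24 h chemical incubation, total RNA from transfected HepG2 cells was reverse-transcribed and reporter cDNA amplified, FAM-labeled, HpaI-digested and sized by capillary electrophoresis. DMSO served as baseline for bidirectional curve fitting.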
# [10] = ATG_PPRE_CIS: Attagene CIS-FACTORIAL HepG2 Assay for human Peroxisome Proliferator-activated Response Element (PPRE) (AID 2282958); conditions: HepG2 PPRE cis-element reporter, Attagene transcription factor profiling; actives raise or lower the signal
# In short: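 Cells are first transfected transiently with the multiplexed reporter library, then dosed for 24 h. Total RNA is reverse-transcribed, amplified, fluorescently end-labeled and HpaI-cut before capillary electrophoresis; activity is fitted bidirectionally against DMSO controls.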
# [11] = ATG_RORE_CIS: Attagene CIS-FACTORIAL HepG2 Assay for human RAR-related Orphan Receptor Element (RORE) (AID 2282959); conditions: HepG2 Attagene cis-factorial RORE reporter, mRNA; actives raise or lower the signal
# In short: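 Cells were HepG2 carrying transfected cis-regulated reporter constructs, dosed for 24 hours. Total RNA was reverse-transcribed and reporter cDNA amplified, fluorescently labeled and sized by capillary electrophoresis. Activity was fitted bidirectionally relative to DMSO.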
# [12] = ATG_Sox_CIS: Attagene CIS-FACTORIAL HepG2 Assay for human SRY-box transcription factor (SOX) (AID 2282960); conditions: HepG2 Attagene cis-factorial SOX reporter, mRNA; actives raise or lower the signal
# In short: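 Transient MRTU transfection of HepG2; 24 h compound incubation; TriZol RNA, oligo(dT) RT, PCR, 6-FAM primer extension, HpaI cut, CE. Bidirectional fit, DMSO = baseline.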
# [13] = target: Transcription factor Sp1 (Homo sapiens) (UniProt P08047); experiment: ATG_Sp1_CIS: Attagene CIS-FACTORIAL HepG2 Assay for human Specificity Protein 1 (Sp1) (AID 2282961); conditions: HepG2 Sp1 cis-reporter transcription, actives raise or lower the signal
# Sequence of Transcription factor Sp1 (Homo sapiens) (P08047 whole entry, looked up): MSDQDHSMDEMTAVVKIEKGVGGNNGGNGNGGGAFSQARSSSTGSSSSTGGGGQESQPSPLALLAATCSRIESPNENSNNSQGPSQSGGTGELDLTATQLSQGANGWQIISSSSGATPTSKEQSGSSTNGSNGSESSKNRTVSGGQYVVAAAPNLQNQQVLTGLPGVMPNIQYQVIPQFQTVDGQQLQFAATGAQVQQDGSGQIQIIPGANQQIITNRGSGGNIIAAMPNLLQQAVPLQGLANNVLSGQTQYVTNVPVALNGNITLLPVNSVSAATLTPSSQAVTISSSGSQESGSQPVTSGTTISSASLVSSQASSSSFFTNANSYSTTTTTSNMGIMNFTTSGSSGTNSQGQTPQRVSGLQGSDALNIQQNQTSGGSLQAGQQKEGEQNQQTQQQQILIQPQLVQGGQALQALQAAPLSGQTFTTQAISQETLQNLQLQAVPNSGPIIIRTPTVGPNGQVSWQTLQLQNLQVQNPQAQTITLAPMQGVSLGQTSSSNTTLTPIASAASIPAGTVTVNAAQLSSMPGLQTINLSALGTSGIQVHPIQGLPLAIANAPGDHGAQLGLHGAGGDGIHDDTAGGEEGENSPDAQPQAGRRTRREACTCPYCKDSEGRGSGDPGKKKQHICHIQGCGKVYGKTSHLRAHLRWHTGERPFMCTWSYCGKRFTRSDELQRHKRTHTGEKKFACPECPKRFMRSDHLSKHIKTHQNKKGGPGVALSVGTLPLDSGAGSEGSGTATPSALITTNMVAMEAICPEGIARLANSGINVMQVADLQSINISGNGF
# In short: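 Endogenous Sp1 activity was gauged in human liver HepG2 cells bearing transfected reporter units under a cis-regulating promoter. After 24 h dosing, reporter mRNA was quantified by RT-PCR with capillary electrophoresis, and activity fitted bidirectionally versus DMSO.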
# [14] = ATG_SREBP_CIS: Attagene CIS-FACTORIAL HepG2 Assay for human Sterol Regulatory Element Binding (SREBP) (AID 2282962); conditions: HepG2 Attagene cis-factorial SREBP reporter, mRNA; actives raise or lower the signal
# In short: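 Endogenous SREBP activity read as cis-element-driven reporter transcript in transiently transfected HepG2, 24 h post-dosing; quantified via RT-PCR plus capillary electrophoresis of fluorescent fragments. Gain or loss of signal fitted relative to DMSO baseline.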
# [15] = target: Signal transducer and activator of transcription 3 (Homo sapiens) (UniProt P40763); experiment: ATG_STAT3_CIS: Attagene CIS-FACTORIAL HepG2 Assay for human Signal Transducer and Activator of Transcription 3 (STAT3) (AID 2282963); conditions: HepG2, Attagene cis-factorial STAT3 reporter transcription; actives raise or lower the signal
# Sequence of Signal transducer and activator of transcription 3 (Homo sapiens) (P40763 whole entry, looked up): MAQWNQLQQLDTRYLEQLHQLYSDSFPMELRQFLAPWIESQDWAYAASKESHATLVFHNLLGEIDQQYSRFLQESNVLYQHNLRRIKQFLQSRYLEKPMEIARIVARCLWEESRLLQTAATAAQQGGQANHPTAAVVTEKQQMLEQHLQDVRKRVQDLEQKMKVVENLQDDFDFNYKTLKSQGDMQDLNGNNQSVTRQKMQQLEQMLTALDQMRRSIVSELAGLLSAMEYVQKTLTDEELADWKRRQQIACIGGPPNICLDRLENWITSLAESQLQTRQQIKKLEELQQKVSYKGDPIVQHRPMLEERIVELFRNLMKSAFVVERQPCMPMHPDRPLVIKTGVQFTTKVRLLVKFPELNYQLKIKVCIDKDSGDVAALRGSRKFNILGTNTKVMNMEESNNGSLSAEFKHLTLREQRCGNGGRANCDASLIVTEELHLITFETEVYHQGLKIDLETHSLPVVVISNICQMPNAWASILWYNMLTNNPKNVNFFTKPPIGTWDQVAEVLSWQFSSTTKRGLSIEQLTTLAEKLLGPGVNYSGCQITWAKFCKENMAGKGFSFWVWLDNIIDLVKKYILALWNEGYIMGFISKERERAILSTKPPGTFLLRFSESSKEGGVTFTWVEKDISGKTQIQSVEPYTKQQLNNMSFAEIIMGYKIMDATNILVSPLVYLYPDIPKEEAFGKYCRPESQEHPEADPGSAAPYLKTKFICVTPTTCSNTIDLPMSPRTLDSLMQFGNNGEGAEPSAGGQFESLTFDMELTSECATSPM
# In short: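 Uses human liver HepG2 transiently carrying cis-regulated reporter transcription units. Following 24 h dosing, reporter mRNA induction was detected by RT-PCR and capillary electrophoresis, analysed bidirectionally versus DMSO.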
# [16] = ATG_TA_CIS: Attagene CIS-FACTORIAL HepG2 Assay for human TA Basal Promoter (AID 2282964); conditions: HepG2 Attagene CIS-factorial TA basal promoter reporter; actives raise or lower the signal
# In short: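 Transfected HepG2, 24 h compound exposure; RNA → RT-PCR → FAM primer extension → HpaI cut → CE fluorescence. Gain/loss-of-signal fitted against DMSO negative control. Background-control readout.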
# [17] = ATG_TCF_b_cat_CIS: Attagene CIS-FACTORIAL HepG2 Assay for human T-Cell-Factor with beta-catenin (TCF/b-cat) (AID 2282965); conditions: HepG2 TCF/beta-catenin cis-reporter transcription, actives raise or lower the signal
# In short: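 In this cis-format system, transfected HepG2 cells report endogenous transcription factor activity. Readout after 24 h exposure is reporter transcript abundance from RT-PCR and capillary electrophoresis, analysed for gain or loss of signal versus DMSO.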
# [18] = ATG_TAL_CIS: Attagene CIS-FACTORIAL HepG2 Assay for human TAL Basal Promoter (AID 2282966); conditions: HepG2 Attagene cis-factorial TAL promoter reporter; actives raise or lower the signal;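 also: background control endpoint measuring basal TAL promoter reporter mRNA not a specific factor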
# In short: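 Basal-promoter background-control endpoint from a multiplexed HepG2 reporter panel. Cells were exposed 24 h, then reporter mRNA was read by RT-PCR/CE fluorescence and fitted in both directions relative to DMSO.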
# [19] = ATG_PBREM_CIS: Attagene CIS-FACTORIAL HepG2 Assay for human Phenobarbital-responsive Enhancer Module (PBREM) (AID 2282955); conditions: HepG2 PBREM cis-reporter, Attagene multiplexed transcription; actives raise or lower the signal
# In short: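 Fluorescence of labelled reporter cDNA fragments, resolved by capillary electrophoresis, gives mRNA induction in transfected HepG2 cells treated for 24 h; DMSO serves as negative control and baseline.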
compound,measurement,setting,value
NNC(=S)NN,outcome,[1],inactive
same,outcome,[2],inactive
same,outcome,[3],inactive
same,outcome,[4],inactive
same,outcome,[5],inactive
same,outcome,[6],inactive
same,outcome,[7],inactive
same,outcome,[8],inactive
same,outcome,[9],inactive
same,outcome,[10],inactive
same,outcome,[11],inactive
same,outcome,[12],inactive
same,outcome,[13],inactive
same,outcome,[14],inactive
same,outcome,[15],inactive
same,outcome,[16],inactive
same,outcome,[17],inactive
same,outcome,[18],inactive
COc1ccc(C=O)cc1OC,outcome,[1],inactive
same,outcome,[2],inactive
same,outcome,[3],inactive
same,outcome,[4],inactive
same,outcome,[5],inactive
same,outcome,[6],inactive
same,outcome,[7],inactive
same,outcome,[19],inactive
same,outcome,[8],inactive
same,AC50,[9],32 µM (active)
same,outcome,[11],inactive
same,outcome,[12],inactive
same,outcome,[13],inactive
same,outcome,[14],inactive
same,outcome,[15],inactive
same,outcome,[16],inactive
same,outcome,[17],inactive
C(=NC1CCCCC1)=NC1CCCCC1,AC50,[1],17.7 µM (active)
same,outcome,[2],inactive
same,outcome,[3],inactive
same,outcome,[4],inactive
same,outcome,[5],inactive
same,outcome,[6],inactive
same,AC50,[7],33.4 µM (active)
same,AC50,[19],8.4 µM (active)
same,outcome,[8],inactive
same,outcome,[9],inactive
same,AC50,[10],2.46 µM (active)
same,AC50,[11],2.33 µM (active)
same,outcome,[12],inactive
same,outcome,[13],inactive
same,AC50,[14],17.2 µM (active)
same,outcome,[15],inactive
same,outcome,[16],inactive
same,outcome,[17],inactive
same,outcome,[18],inactive
CCCCP(CCCC)CCCC,outcome,[1],inactive
same,outcome,[2],inactive
same,outcome,[3],inactive
same,outcome,[4],inactive
same,outcome,[5],inactive
same,outcome,[6],inactive
same,outcome,[7],inactive
same,outcome,[8],inactive
same,AC50,[9],23.6 µM (active)
same,outcome,[11],inactive
same,outcome,[12],inactive
same,outcome,[13],inactive
same,outcome,[14],inactive
same,outcome,[15],inactive
same,outcome,[16],inactive
same,outcome,[17],inactive
same,outcome,[18],inactive
[O-][Cl+2]([O-])O,outcome,[1],inactive
same,outcome,[2],inactive
same,outcome,[3],inactive
same,outcome,[4],inactive
same,outcome,[6],inactive
same,outcome,[7],inactive
same,outcome,[19],inactive
same,outcome,[8],inactive
same,AC50,[9],69 µM (active)
same,outcome,[12],inactive
same,outcome,[13],inactive
same,outcome,[14],inactive
same,outcome,[15],inactive
same,outcome,[16],inactive
same,outcome,[17],inactive
same,outcome,[18],inactive
CC(C)OC(=O)Nc1ccccc1,outcome,[1],inactive
same,outcome,[2],inactive
same,outcome,[3],inactive
same,outcome,[4],inactive
same,outcome,[6],inactive
same,outcome,[7],inactive
same,outcome,[19],inactive
same,outcome,[8],inactive
same,AC50,[9],100 µM (active)
same,outcome,[11],inactive
same,outcome,[12],inactive
same,outcome,[13],inactive
same,outcome,[14],inactive
same,outcome,[15],inactive
same,outcome,[16],inactive
same,outcome,[17],inactive
same,outcome,[18],inactive
N#Cc1ccccn1,outcome,[1],inactive
same,outcome,[2],inactive
same,outcome,[3],inactive
same,outcome,[4],inactive
same,outcome,[7],inactive
same,outcome,[19],inactive
same,outcome,[8],inactive
same,outcome,[9],inactive
same,outcome,[11],inactive
same,outcome,[12],inactive
same,outcome,[13],inactive
same,outcome,[14],inactive
same,outcome,[15],inactive
same,outcome,[16],inactive
same,outcome,[17],inactive
Cc1ccc(N)cc1Cl,outcome,[1],inactive
same,outcome,[2],inactive
same,outcome,[3],inactive
same,outcome,[4],inactive
same,outcome,[6],inactive
same,outcome,[7],inactive
same,outcome,[19],inactive
same,outcome,[8],inactive
same,outcome,[9],inactive
same,outcome,[11],inactive
same,outcome,[12],inactive
same,outcome,[13],inactive
same,outcome,[14],inactive
same,outcome,[15],inactive
same,outcome,[16],inactive
same,outcome,[17],inactive
same,outcome,[18],inactive
C=CC(=O)OCCCCCC(C)C,outcome,[1],inactive
same,outcome,[2],inactive
same,outcome,[3],inactive
same,outcome,[4],inactive
same,outcome,[5],inactive
same,outcome,[6],inactive
same,outcome,[7],inactive
same,outcome,[8],inactive
same,AC50,[9],69.5 µM (active)
same,outcome,[10],inactive
same,outcome,[11],inactive
same,outcome,[12],inactive
same,outcome,[13],inactive
same,outcome,[14],inactive
same,outcome,[15],inactive
same,outcome,[16],inactive
same,outcome,[17],inactive
same,outcome,[18],inactive
